Values joined by “and” are separate entries in the source; they are usually repeats but may differ in a detail not shown here. Equal values may be shown once. The panel holds about 83,000 compounds, 20% with a hit somewhere; the sample as a whole holds those more often.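 Single-concentration screen, 48 h exposure, 96-well plates. Endpoint: percent growth. Below 10 = active.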 Active and inactive are the calls of the source.

Test systems include NCI-H23 lung; NCI-H226 lung; HOP-62 NSCLC; NCI-H460 lung; HOP-92 NSCLC; NCI-H522 lung; A549/ATCC NSCLC; 786-0 renal; COLO 205 colon; NCI-H322M lung.
What all share (assay): NCI-60 one-dose screen, 48 h (100 = growth as untreated, 0 = no growth, -100 = all killed)
Settings in all cases: 10 µM

As to `CCCCCCCC[N+]12CN3CN(CN(C3)C1)C2`, the growth with NCI-H23 lung is 92% (inactive); with NCI-H226 lung it was 98.2% (inactive); in the test on HOP-62 NSCLC it was 102% (inactive); in the test with NCI-H460 lung, 101% (inactive); in the test on HOP-92 NSCLC it was 85.9% (inactive); in the test on NCI-H522 lung, 97.9% (inactive). Further, the growth in the test on A549/ATCC NSCLC is 97.8% (inactive); with 786-0 renal, 89.5% (inactive); in the test with COLO 205 colon it was 104% (inactive).
In the case of `C/C1=C\[C@H](C)C[C@H](C)OC(=O)C[C@H](c2ccc(O)cc2)NC(=O)[C@@H](Cc2c(Br)[nH]c3ccccc23)N(C)C(=O)[C@H](C)NC(=O)[C@@H](C)C1`, the growth in the test with NCI-H23 lung was -4.18% (active); in the test on NCI-H226 lung, -6.93% (active); in the test on NCI-H322M lung it was 8.82% (active); in the test on HOP-62 NSCLC, -40.4% (active); in the test with NCI-H460 lung it was -13% (active); in the test with NCI-H522 lung it was -62.5% (active). For the same molecule, the results for the growth in the test on A549/ATCC NSCLC, in the test with 786-0 renal and in the test with COLO 205 colon were 3.5% (active), -55.9% (active) and 9.93% (active), respectively.
In the case of `O=C(O)c1cc(Cc2ccc(O)c(C(=O)O)c2)ccc1O` (tested in a mixture with another compound), the growth with NCI-H23 lung is 87.6% (inactive); in the test on NCI-H226 lung it was 88.7% (inactive); with HOP-62 NSCLC, 79.3% (inactive); in the test on NCI-H460 lung, 65.9% (inactive); in the test on HOP-92 NSCLC, -49.4% (active); in the test with NCI-H522 lung, -49.9% (active). The figures for the growth in the test on A549/ATCC NSCLC, in the test with 786-0 renal and in the test with COLO 205 colon were 79.9% (inactive), 78% (inactive) and 42.4% (inactive), respectively.
Consider `Cc1cc(C)c(C[N+](C)(C)C)c(C)c1C`, for which the growth with NCI-H23 lung was 3.56% (active); in the test on NCI-H226 lung it was 11.7% (inactive); with NCI-H322M lung, 1.22% (active); in the test on HOP-62 NSCLC it was 5.53% (active); with NCI-H460 lung it was 5.07% (active); with NCI-H522 lung, -39.5% (active). The figures for the growth in the test with A549/ATCC NSCLC, with 786-0 renal and in the test on COLO 205 colon were 5.53% (active), 4.58% (active) and 0.186% (active), respectively.
As for `O=[N+]([O-])/C=C/c1ccc([N+](=O)[O-])cc1`, the growth is 56.7% (inactive) and 68.7% (inactive) with NCI-H23 lung; 114% (inactive) in the test with NCI-H226 lung; 69.5% (inactive) and 107% (inactive) in the test with HOP-62 NSCLC; 19.9% (inactive) and 102% (inactive) in the test with NCI-H460 lung; 67.6% (inactive) and 97.8% (inactive) with HOP-92 NSCLC; 81.6% (inactive) and 47.3% (inactive) in the test on NCI-H522 lung. Further, the growth in the test with A549/ATCC NSCLC is 44.2% (inactive) and 101% (inactive); in the test with 786-0 renal, 55.2% (inactive) and 98.1% (inactive); with COLO 205 colon it was -8.72% (active) and 50.6% (inactive).
Take `COc1cc([C@@H]2c3cc4c(c(O)c3C[C@H]3COC(=O)[C@@H]32)OCO4)cc(OC)c1OC`: the growth in the test with NCI-H23 lung was 17.3% (inactive); in the test with NCI-H226 lung it was 48.8% (inactive); in the test with NCI-H322M lung, 21.9% (inactive); in the test on NCI-H460 lung, 0.25% (active); in the test on HOP-92 NSCLC, -31.4% (active); in the test with NCI-H522 lung it was -25% (active). The growth in the test with A549/ATCC NSCLC was 24.9% (inactive); in the test with 786-0 renal, -69.8% (active); in the test on COLO 205 colon, -69.5% (active).
In the case of `C=C1C(=O)O[C@@H]2C[C@@H](C)[C@@H]3C=CC(=O)[C@@]3(C)[C@@H](O)[C@H]12`, the growth in the test with NCI-H23 lung was -36.3% (active); in the test with NCI-H226 lung it was -38.6% (active); in the test on NCI-H322M lung, -24.7% (active); with HOP-62 NSCLC, -44.6% (active); in the test with NCI-H460 lung it was -26.4% (active); with NCI-H522 lung it was -81.2% (active). Further, the growth with A549/ATCC NSCLC is -3.45% (active); with 786-0 renal it was -71.6% (active); in the test on COLO 205 colon it was -95% (active).
For the molecule `COC1CC2C=C(C)/C=C/C=C/C(=O)NC(c3ccccc3)C/C=C/CCC(O)CC(=O)C2=C1O` (stereo not given), the growth is -73.5% (active) in the test with NCI-H23 lung; -61.6% (active) with NCI-H226 lung; -92.8% (active) in the test with NCI-H322M lung; -91.6% (active) with HOP-62 NSCLC; -73.3% (active) with NCI-H460 lung; -86.6% (active) in the test on HOP-92 NSCLC. Moreover, the results for the growth in the test with A549/ATCC NSCLC, in the test with 786-0 renal and with COLO 205 colon were -82.7% (active), -94.3% (active) and -79.1% (active), respectively.
For the molecule `O=C(CBr)Nc1ccccc1`, the growth in the test with NCI-H23 lung was 93.1% (inactive); with NCI-H226 lung it was 98.4% (inactive); in the test on HOP-62 NSCLC, 109% (inactive); in the test with NCI-H460 lung, 107% (inactive); with HOP-92 NSCLC it was 101% (inactive); in the test with NCI-H522 lung, -84% (active). The growth with A549/ATCC NSCLC is 98.5% (inactive); in the test with 786-0 renal, 102% (inactive); in the test with COLO 205 colon, 116% (inactive).
Consider `O=[N+]([O-])/C=C\c1ccc2c(c1)OCO2`, for which the growth was 87.2% (inactive) with NCI-H23 lung; 103% (inactive) in the test with NCI-H226 lung; 113% (inactive) with NCI-H322M lung; 84.8% (inactive) with NCI-H460 lung; 79.3% (inactive) with HOP-92 NSCLC; 72.2% (inactive) in the test on NCI-H522 lung. In addition, the values for the growth in the test with A549/ATCC NSCLC, in the test with 786-0 renal and in the test with COLO 205 colon were 81.7% (inactive), 89.6% (inactive) and 89.8% (inactive), respectively.
Turning to `NNc1ccccc1`, the growth in the test on NCI-H23 lung is 108% (inactive); with NCI-H226 lung it was 96.3% (inactive); with NCI-H322M lung, 114% (inactive); in the test on HOP-62 NSCLC it was 85.4% (inactive); in the test on NCI-H460 lung, 60.4% (inactive); in the test on A549/ATCC NSCLC it was 84.3% (inactive). In addition, the growth was 79.7% (inactive) in the test with 786-0 renal and 85.4% (inactive) in the test with COLO 205 colon.
`O=C1C=Cc2ccccc2C1=O`: the growth in the test with NCI-H23 lung was 73.5% (inactive); in the test on NCI-H226 lung, 100% (inactive); in the test with HOP-62 NSCLC, 73% (inactive); in the test with NCI-H460 lung, 78.7% (inactive); in the test on HOP-92 NSCLC it was 93.7% (inactive); in the test with NCI-H522 lung, 47.2% (inactive). Moreover, the figures for the growth with A549/ATCC NSCLC, in the test on 786-0 renal and in the test with COLO 205 colon were 97.9% (inactive), 110% (inactive) and 117% (inactive), respectively.
`CC(C)c1cc([N+](=O)[O-])cc([N+](=O)[O-])c1O`: the growth was 102% (inactive) with NCI-H23 lung; 102% (inactive) in the test with NCI-H226 lung; 98.5% (inactive) in the test with HOP-62 NSCLC; 105% (inactive) in the test with NCI-H460 lung; 75.1% (inactive) in the test with HOP-92 NSCLC; 103% (inactive) in the test on NCI-H522 lung. In addition, the figures for the growth in the test with A549/ATCC NSCLC, with 786-0 renal and in the test on COLO 205 colon were 103% (inactive), 101% (inactive) and 105% (inactive), respectively.
With `COC12C(COC(N)=O)C3=C(C(=O)C(C)=C(N)C3=O)N1CC1C2N1C` (stereo not given), the growth was 6.66% (active) in the test on NCI-H23 lung; 64.2% (inactive) in the test with NCI-H226 lung; 32.3% (inactive) in the test with HOP-62 NSCLC; -6.38% (active) in the test with NCI-H460 lung; -0.595% (active) with HOP-92 NSCLC; 17.7% (inactive) in the test with NCI-H522 lung. Besides, the growth with A549/ATCC NSCLC is 47.5% (inactive); in the test on 786-0 renal, 31.1% (inactive); with COLO 205 colon, 46.2% (inactive).
